Assay outcomes as filed in PubChem BioAssay.
Only some compounds are listed: those with a hit (about 0.93% of all), similar ones and a draw of the others.
RGS12 GoLoco inh-1: blocks human Gai1 binding to RGS12 GoLoco peptide, red readout; Potency, µM (titrated, usually from 61.6 µM), hits mostly inhibitors; 230,000 tested, 0.44% active; P63096; Gai1:RGS12 GoLoco peptide FP, rhodamine, 10 min; active means well fitted inhibition curve with a large enough effect, not every such curve was filed as active; inactive means no such curve, though single readings can be large or run the other way; further: nearly all actives have a fitted effect of over 30% in size
Target sequence (P63096 whole entry, looked up): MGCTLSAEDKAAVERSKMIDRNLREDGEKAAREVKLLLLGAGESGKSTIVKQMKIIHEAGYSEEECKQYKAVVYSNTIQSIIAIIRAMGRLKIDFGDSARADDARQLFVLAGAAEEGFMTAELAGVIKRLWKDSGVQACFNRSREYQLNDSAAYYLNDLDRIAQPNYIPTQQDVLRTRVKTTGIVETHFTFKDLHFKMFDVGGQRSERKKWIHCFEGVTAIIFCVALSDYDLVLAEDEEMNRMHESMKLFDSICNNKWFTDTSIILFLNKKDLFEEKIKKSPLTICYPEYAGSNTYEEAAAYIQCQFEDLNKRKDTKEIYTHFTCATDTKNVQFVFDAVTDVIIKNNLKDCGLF
TRb SRC2 PPI: inhibitors of human thyroid hormone receptor beta-SRC2 interaction. P10828. TRbeta-SRC2 peptide binding, fluorescence polarization; receptor liganded with 1 µM T3. Potency, µM (highest dose often 106 µM), actives largely listed as inhibitors. 280,000 tested, 0.065% active. AID 1469; further: nearly all actives have a fitted effect of over 50% in size
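TRb LBD 0.6 uM + Texas Red SRC2 peptide 20 nM, 1 uM T3, Tris buffer w/ 5% DMSO; compound pinned, 5 h RT; FP read ex 555/em 632; normalized to unbound and bound controls.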
TexasRed fluor: Texas Red fluorescence interference in TRb-SRC2 counter-screen | TRb/SRC2 Texas Red total fluorescence interference | Potency, µM (top dose mostly 106 µM) | 280,000 tested, 0.29% active | AID 1479; active means well fitted curve in either direction with a large enough effect; inconclusive means small, poorly fitted or top-dose-only effect
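Human TRβ ligand-binding domain (0.6 uM) and Texas Red SRC2 peptide (20 nM) in Tris buffer with 1 uM T3 and 5% DMSO were incubated with pinned compound for 5 hr at ambient temperature. Total fluorescence was computed as S + 2P (555/632 nm).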
FBPA coupling cs: counter-screen for Giardia aldolase inhibitors: coupling enzyme system. 290,000 tested, 0.67% active. coupling enzyme system counterscreen, AmpLite Red fluorescence. activity change, negative = inhibition, % at 58.2 µM, hits read low; in the data active means activity change below about -30%
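Coupling enzymes only (glyceraldehyde-3-phosphate) + compound, at 57.5 uM final, 10 min RT; add substrate/coupling/AmpLite Red mix, 20 min RT; fluorescence ex 525/em 598 nm. Actives flag coupling-system interference.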
RGS12 GoLoco inh-2: RGS12 (human) GoLoco motif inhibition, red FP; 110 tested, 50% active; AID 2390; Gai1/rhodamine-RGS12 GoLoco peptide fluorescence polarization; Potency, µM (titrated, usually from 57.1 µM), hits mostly inhibitors; shares compounds with RGS12 GoLoco inh-1
Hits are given with their value; ! = repeats disagree. Unless noted, the call rests on the fitted dose curve; in most records, active means well fitted curve in the direction sought with a large enough effect; inconclusive means small, poorly fitted or top-dose-only effect, or another doubt; inactive means no such curve, though single readings can be large; an effect the other way counts as inactive or inconclusive.

Results for CN1CC[C@@]2(C)c3cc(O)ccc3N(C)[C@@H]12 ?
RGS12 GoLoco inh-1: inactive; TRb SRC2 PPI: inactive; TexasRed fluor: inactive; FBPA coupling cs: -78

What do the screens show for `C[N+]12CCC(CC1)C(=C(c1ccccc1)c1ccccc1)C2`?
RGS12 GoLoco inh-1: 11µM; TRb SRC2 PPI: inactive; TexasRed fluor: inactive; FBPA coupling cs: inactive; RGS12 GoLoco inh-2: 14µM

How did CN1CC(CO)=C[C@H]2c3cccc4[nH]cc(c34)C[C@H]21 do in these assays?
RGS12 GoLoco inh-1: 13µM; TRb SRC2 PPI: inactive; TexasRed fluor: inactive; FBPA coupling cs: inactive

How did Nc1cccc(Cl)c1Cl do in these assays?
TRb SRC2 PPI: inactive; TexasRed fluor: inactive

Results for CNC(=O)Oc1ccc2c(c1)[C@@]1(C)CCN(C)[C@@H]1N2C ?
RGS12 GoLoco inh-1: inactive; TRb SRC2 PPI: inactive; TexasRed fluor: inactive; FBPA coupling cs: -44!

What do the screens show for `CCC(C)(C)c1cc(-n2nc3ccccc3n2)c(O)c(C(C)(C)CC)c1`?
TRb SRC2 PPI: inactive; TexasRed fluor: inactive

How did C[C@@H]1O[C@H](C[N+](C)(C)C)CS1 do in these assays?
RGS12 GoLoco inh-1: 32µM; TRb SRC2 PPI: inactive; TexasRed fluor: inactive

What do the screens show for `Cc1cc(C)nc(Nc2ccccc2)n1`?
TRb SRC2 PPI: inactive; TexasRed fluor: inactive

What do the screens show for `CCC[N+]12CCC(CC1)C(C(O)(c1ccccc1)c1ccccc1)C2` (stereo not given)?
RGS12 GoLoco inh-1: inactive; TRb SRC2 PPI: inactive; TexasRed fluor: inactive; FBPA coupling cs: inactive

How did C[N+]12CCC(CC1)C(C(O)(c1ccccc1)c1cccs1)C2 (stereo not given) do in these assays?
RGS12 GoLoco inh-1: 3.5µM; TRb SRC2 PPI: inactive; TexasRed fluor: inactive; FBPA coupling cs: inactive; RGS12 GoLoco inh-2: 25µM

Results for C[N+]1(C)C2CCC1CC(OC(=O)c1ccco1)C2 (stereo not given) ?
RGS12 GoLoco inh-1: 10µM; TRb SRC2 PPI: inactive; TexasRed fluor: inactive; FBPA coupling cs: inactive

How did CN1CC[C@@]2(C)c3cc(O)ccc3N(C)C2O1 (stereo not given in full) do in these assays?
FBPA coupling cs: -72

Results for CCN1C(=O)/C(=C\c2ccc([N+](=O)[O-])s2)C(=O)NC1=S ?
RGS12 GoLoco inh-1: inactive; TRb SRC2 PPI: inactive; TexasRed fluor: inactive; FBPA coupling cs: -40

What do the screens show for `CNC(=O)OCCc1nccn1C`?
RGS12 GoLoco inh-1: inactive; TRb SRC2 PPI: inactive; TexasRed fluor: inactive; FBPA coupling cs: inactive

How did CC(C)(C)N(NC(=O)c1ccc(Cl)cc1)C(=O)c1ccccc1 do in these assays?
TRb SRC2 PPI: inactive; TexasRed fluor: inactive

What do the screens show for `O=C1C=CC(=O)C=C1`?
RGS12 GoLoco inh-1: 1.8µM!; TRb SRC2 PPI: inactive; TexasRed fluor: inactive

What do the screens show for `CCC(CC)Nc1c([N+](=O)[O-])cc(C)c(C)c1[N+](=O)[O-]`?
TRb SRC2 PPI: inactive; TexasRed fluor: inactive

What do the screens show for `CCn1c(C)[n+](CC(O)COCC2CC=CCC2)c2ccccc21` (stereo not given)?
RGS12 GoLoco inh-1: 2.2µM; TRb SRC2 PPI: inactive; TexasRed fluor: inactive; FBPA coupling cs: inactive; RGS12 GoLoco inh-2: 14µM

Results for CNC(=O)OCc1n(C)cc[n+]1C ?
RGS12 GoLoco inh-1: 1.8µM; TRb SRC2 PPI: inactive; TexasRed fluor: inactive; FBPA coupling cs: inactive

What do the screens show for `CCC(C)c1cc([N+](=O)[O-])cc([N+](=O)[O-])c1O` (stereo not given)?
TRb SRC2 PPI: inactive; TexasRed fluor: inactive

Results for CN(c1c(Br)cc(Br)cc1Br)c1c([N+](=O)[O-])cc([N+](=O)[O-])cc1C(F)(F)F ?
TRb SRC2 PPI: inactive; TexasRed fluor: inactive

Results for CCCC[N+]12CCC(CC1)C(Cc1ccccc1)C2 (stereo not given) ?
RGS12 GoLoco inh-1: inactive; TRb SRC2 PPI: inactive; TexasRed fluor: inactive; FBPA coupling cs: inactive; RGS12 GoLoco inh-2: inactive

Results for COC(=O)c1ccccc1CS(=O)(=O)NC(=O)Nc1nc(OC)cc(OC)n1 ?
TRb SRC2 PPI: inactive; TexasRed fluor: inactive

Results for C=CCN1C(=O)/C(=C/c2ccc(Br)s2)C(=O)NC1=S ?
FBPA coupling cs: inactive

Results for COC(=O)c1sccc1S(=O)(=O)NC(=O)Nc1nc(C)nc(OC)n1 ?
TRb SRC2 PPI: inactive; TexasRed fluor: inactive

What do the screens show for `COc1ccc(OC)c(N2C(=O)NC(=O)/C(=C/c3ccc([N+](=O)[O-])s3)C2=O)c1`?
RGS12 GoLoco inh-1: inactive; TRb SRC2 PPI: inconclusive; TexasRed fluor: inactive; FBPA coupling cs: -33
